The sample as a whole holds a higher share of hits than the screen did.
Tgondii IFNg – blocks Toxoplasma gondii growth in the presence of IFN-gamma; Toxoplasma gondii growth in IFN-gamma-treated host cells; stronger effect = lower value; activity change, negative = inhibition, % (concentration not given with the values); 69,000 compounds, 3.8% hits; AID 1259416; in the data active = activity change below about -70%, passing the limit was not always enough;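 note: host cells are HeLa cells infected with Toxoplasma gondii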
* = called active by the depositor; ! = a repeat was not active.

Results for COc1ccc(-c2nnc(-c3nc(NCc4ccc(C)cc4)c4ccccc4n3)o2)cc1 ?
Tgondii IFNg: -3.6

Results for COc1ccc(CCN(C)CCc2ccc(OC)c(OC)c2)cc1OC ?
Tgondii IFNg: 4.6

Results for C=CC(=O)Nc1cccc(Oc2nc(Nc3ccc(N4CCN(C)CC4)cc3OC)ncc2Cl)c1 ?
Tgondii IFNg: -66.9

Results for O=C(Sc1ccc(Cl)cc1)c1cnn(-c2ccc(Cl)cc2)c1C(F)(F)F ?
Tgondii IFNg: -94.7*

What do the screens show for `CC(c1ccccc1)n1c(SCC(=O)O)nnc1C1CCOCC1` (centres undefined)?
Tgondii IFNg: 8.4

What do the screens show for `CO[C@@H]1CN(C)C(=O)c2cc(NC(=O)c3nc4ccccc4s3)ccc2OC[C@@H](C)NC[C@H]1C`?
Tgondii IFNg: -66.4

How did Cc1nc(CCNC(=O)CN2C(=O)NC(=O)C2(C)C)sc1C do in these assays?
Tgondii IFNg: 11.9

What do the screens show for `CN1CC2(CCN(C(=O)c3cc4cccc(Cl)c4n3C)C2)OC1=O` (centres undefined)?
Tgondii IFNg: -24.6

How did CCC(=O)N1CCC2(CC1)C(=O)Nc1ccc(C(=O)NC3CC3)cc12 do in these assays?
Tgondii IFNg: 3.0

How did Cc1ccc2c(c1)NC1(CCN(C(=O)c3ccc(F)cc3)CC1)c1cccn1-2 do in these assays?
Tgondii IFNg: 7.6

Results for CCc1ccc(C(=O)N2CCn3nnc(COCc4cccnc4)c3C2)cc1 ?
Tgondii IFNg: -32.1

What do the screens show for `COc1cc(CNc2ccc(N3CCOCC3)cc2)ccc1OCc1ccccc1F`?
Tgondii IFNg: -16.9

Results for Cn1cc(N2CC3(CNCCOC3)OCC2=O)cn1 (centres undefined) ?
Tgondii IFNg: -33.3

How did COc1ccc(C2c3c(n[nH]c3C)CC(C)(O)C2C(C)=O)cc1OC (centres undefined) do in these assays?
Tgondii IFNg: -10.9

What do the screens show for `COc1ccc([C@@H]2C[C@H](NC(C)=O)C[C@H](CC(C)C)O2)c(OC)c1OC`?
Tgondii IFNg: -0.7

Results for CCOc1ccc(NC(=O)Cn2c(=O)cc(-c3nc(C)no3)c3ccccc32)cc1 ?
Tgondii IFNg: 21.1

Results for COc1ccccc1C(=O)N1CCc2c([nH]c3ccccc23)C1c1ccc(Cl)cc1 (centres undefined) ?
Tgondii IFNg: 30.5

How did COc1ccc(-c2nc(Cn3nnc(-c4nc(-c5ccc(OC)c(OC)c5)no4)c3C)c(C)o2)cc1 do in these assays?
Tgondii IFNg: 9.7

What do the screens show for `COCCNC(=O)c1ccc(-c2nc(CN3CCN(c4ccccc4)CC3)c(C)o2)cc1`?
Tgondii IFNg: -4.2

How did COc1ccc(C2c3[nH]c4ccccc4c3CCN2C(=O)c2ccc3c(c2)OCO3)cc1 (centres undefined) do in these assays?
Tgondii IFNg: -80.9*

Results for Cn1cc(-c2nc3c(c(NC4CC4)n2)CN(S(=O)(=O)c2cccc(F)c2)CC3)cn1 ?
Tgondii IFNg: -73.9*

Results for Cc1cccc(CN2CC[C@]3(C2)C(=O)NC[C@@H]3COc2ccccn2)n1 ?
Tgondii IFNg: -0.7

Results for CCOc1ccccc1N(Cc1nc(-c2ccccc2OC)oc1C)S(=O)(=O)c1ccccc1 ?
Tgondii IFNg: -54.7

How did Cc1ccc2[nH]c(=O)c(-c3nc(-c4ccc5c(c4)OCO5)no3)c(O)c2c1 do in these assays?
Tgondii IFNg: 335.0

What do the screens show for `C=CCN1CC(c2nc3ccccc3n2CC(=O)N(c2ccccc2)C(C)C)CC1=O` (centres undefined)?
Tgondii IFNg: -22.5

What do the screens show for `COc1cccc(-c2nc3c(s2)CN(S(=O)(=O)c2ccccc2C)CC3)c1`?
Tgondii IFNg: -106.8*

What do the screens show for `NCCS(=O)(=O)c1ccc(F)cc1`?
Tgondii IFNg: -10.4

Results for Cc1onc(-c2c(Cl)cccc2Cl)c1-c1nnc(NC(=O)c2ccco2)s1 ?
Tgondii IFNg: -61.2

Results for COc1ccc(-c2cc(N)nc3[nH]ccc23)cn1 ?
Tgondii IFNg: -34.3

Results for COCC(=O)Nc1ccc2c(c1)OC[C@@H](C)N(C)C[C@@H](C)[C@@H](OC)CN(C)C2=O ?
Tgondii IFNg: -18.6

Results for COc1ccc(C(=O)N2CCc3c([nH]c4ccccc34)C2c2ccc(SC)cc2)cc1OC (centres undefined) ?
Tgondii IFNg: inactive

How did Cc1nc(-n2cnnc2)ccc1-c1ccc2c(c1)OCO2 do in these assays?
Tgondii IFNg: -96.6*

Results for CCCCOc1ccc(-c2cc3c(=O)n(Cc4nc(-c5ccc(Cl)cc5)oc4C)ccn3n2)cc1 ?
Tgondii IFNg: -3.5

What do the screens show for `CCn1c(-c2cc(NC(=O)c3cnccn3)n[nH]2)cc2c(OC)cccc21`?
Tgondii IFNg: 144.5

How did COc1ccc(-c2nc(CNS(=O)(=O)c3ccc(C)cc3C)c(C)o2)cc1 do in these assays?
Tgondii IFNg: 8.9

Results for CN(C)c1cc(CN(C)S(=O)(=O)c2ccccc2Cl)nc(C2CCNCC2)n1 ?
Tgondii IFNg: -9.7

What do the screens show for `Cc1ccccc1C(=O)N1CCN(Cc2ccccc2)CCC1=O`?
Tgondii IFNg: -55.8

How did CCN1CCN(C(=O)c2cc(-c3ccccn3)c(N3CCOCC3)s2)CC1 do in these assays?
Tgondii IFNg: -12.7

How did CN(C)C/C=C/C(=O)Nc1cc2c(Nc3ccc(F)c(Cl)c3)ncnc2cc1O[C@H]1CCOC1 do in these assays?
Tgondii IFNg: -75.2*

Results for COc1ccc(C)cc1NC(=O)Cn1ncc2c(N3CCN(c4ccccn4)CC3)ncnc21 ?
Tgondii IFNg: 116.2

How did CN(C)C(=O)N1CCC(c2cc3c(ncn3C)c(NCc3ccccc3)n2)CC1 do in these assays?
Tgondii IFNg: 4.6

What do the screens show for `CC(C)(C)c1ccc(C(=O)N2NC(=Nc3ccccc3)SC2(C)C)cc1`?
Tgondii IFNg: -86.5*

How did CN(C)CCCN1c2ccccc2Sc2ccc(Cl)cc21 do in these assays?
Tgondii IFNg: -80.9*!

How did Cc1ccc(NC(=O)c2nc(Nc3ccc(C)cc3)c3ccccc3n2)cc1 do in these assays?
Tgondii IFNg: 44.2

Results for CCc1ccc(CN(C)C(=O)C2CC(=O)N(c3cccc(O)c3)C2)nc1 (centres undefined) ?
Tgondii IFNg: 0.1

Results for Cc1ccc(Nc2cccc3ccccc23)cc1 ?
Tgondii IFNg: -119.0*

What do the screens show for `Clc1nc2ccccc2c2[nH]c3ccccc3c12`?
Tgondii IFNg: -95.2*

Results for Cc1ccc(Nc2nc(N)nc(CN3CCc4ccccc4C3)n2)cc1 ?
Tgondii IFNg: -98.5*

What do the screens show for `CNC(=O)[C@H]1C[C@@H]2OCC[C@@H]2N(CCOCc2ccccc2)C1`?
Tgondii IFNg: -2.2

How did Cc1ccc(-c2nc3c(s2)CN(S(=O)(=O)c2cccc(Cl)c2C)CC3)cc1 do in these assays?
Tgondii IFNg: -75.5*

How did CN(C)C(=O)Cc1ccc(S(=O)(=O)N2CCCN(c3ccccn3)CC2)cc1 do in these assays?
Tgondii IFNg: -5.4

Results for CNC(=O)[C@@H]1CC2CN(C(=O)c3cc(C)oc3C)CC2N1C (some centres undefined) ?
Tgondii IFNg: 0.4

Results for Cc1ccc(NC(=O)c2ccc3c(c2)c(C)cn3C)c(-c2cc(C)[nH]n2)c1 ?
Tgondii IFNg: -48.5

How did CCn1nc(CC(C)C)cc1C(=O)N1Cc2cnn(CCO)c2C1 do in these assays?
Tgondii IFNg: 156.4

Compound activity deposited in PubChem BioAssay by Broad Institute.
